The values that follow come from PubChem BioAssay (NCATS).

Assay [1] deals with Estrogen receptor (Homo sapiens) (UniProt P03372). Put plainly: qHTS assay for small molecule antagonists of estrogen receptor alpha signaling (AID 588513; active = well fitted curve in the direction sought with a large enough effect in the signal ratio, with a control signal flat, not every such curve was filed as active; the % refers to the signal ratio; also: % is scaled to controls: 0 for no effect and ±100 for the full control effect). In short, it runs like this: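 Antagonist mode: inhibition of 0.5 nM 17-beta-estradiol-driven beta-lactamase reporter in HEK 293 ER-alpha-UAS-bla cells, 18 h at 37C, CCF4 readout after 2 h at RT. Normalised to estradiol and DMSO; titration fitted to Hill.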
(In general: qHTS replaces the single test concentration by a dilution series.)

Assay [2] shares this target. Put plainly: qHTS assay for small molecule agonists of estrogen receptor alpha signaling (AID 588514; calls by dose curve; also: nearly all actives have a fitted effect of over 70% in size; also: potency is read from the fitted curve at half-maximal effect;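 as to activation: 0% = vehicle only and 100% = reference agonist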). In a few lines: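 Cells were plated at 5000/well, incubated 4 hrs at 37 C, dosed with compound titration series, incubated 18 hrs at 37 C, loaded with CCF4 dye for 2 hrs at RT, then fluorescence was read.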
In assay [3] the target is Glucocorticoid receptor (Homo sapiens) (UniProt P04150). Briefly: qHTS assay for small molecule agonists of glucocorticoid receptor signaling (AID 588532; active = well fitted curve in the direction sought with a large enough effect in the signal ratio, with a control signal flat; the % refers to the signal ratio;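 also: 100% = dexamethasone at 0.1 µM and 0% = DMSO only wells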). The conditions noted are these: HeLa MMTV-bla, beta-lactamase ratio, agonist, 18 h; stronger effect = higher value; percent of dexamethasone control, DMSO zero. In a few lines: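 Cells were plated and rested 3-5 h at 37 C, compounds were added in titration and incubated 18 h, then CCF4 substrate was loaded for 2 h at RT before reading blue/green fluorescence. EC50 came from Hill-equation fitting.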

For assay [4] the target is unchanged. Put plainly: qHTS assay for small molecule antagonists of glucocorticoid receptor signaling (AID 588533; active = well fitted inhibition curve with a large enough effect in the signal ratio, with a control signal flat, not every such curve was filed as active; the % refers to the signal ratio;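 also: cells stimulated with 2 nM dexamethasone as agonist; % is scaled to controls: 0 for no effect and ±100 for the full control effect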). In short, it runs like this:
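Antagonist-mode qHTS: compound titrations added to GRE-bla HeLa cells, then dexamethasone 2 nM final; 18 h, 37 C. CCF4 FRET fluorescence normalized to dexamethasone and DMSO; IC50 from Hill fit.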

A short description of assay [5]: qHTS assay for small molecule antagonists of peroxisome proliferator-activated receptor delta signaling (AID 588535; active = well fitted inhibition curve with a large enough effect in the signal ratio, with a control signal flat, not every such curve was filed as active; the % refers to the signal ratio;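 as to max response: cells co-treated with a PPAR-delta agonist as stimulator during compound exposure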). The conditions noted are these: HEK293T PPARd-UAS-bla, beta-lactamase FRET ratio, 18 h; 460 nm channel. In a few lines: (§1)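 Antagonist-mode beta-lactamase reporter (GeneBLAzer PPAR-delta-UAS-bla) in HEK293T cells, 2% charcoal/dextran FBS, 4000 cells/well. Compound titrations, 18 h at 37 C; CCF4 ratio read, IC50 and efficacy from Hill fits.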

Assay [6] concerns the target Peroxisome proliferator-activated receptor delta (Homo sapiens) (UniProt Q03181). The assay is described as above. In short, it runs like this:
as §1

Assay [7] in a line: qHTS assay for small molecule agonists of retinoid X receptor alpha signaling (AID 588544; calls by dose curve;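 as to activation: 0% = DMSO basal wells and 100% = reference agonist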). The conditions noted are these: HEK293T RXRa-UAS-bla, beta-lactamase reporter, 18 h; 530 nm emission.
The target in assay [8] is Retinoic acid receptor RXR-alpha (Homo sapiens) (UniProt P19793). The description is as above.
The target in assay [9] is Thyroid hormone receptor beta (Homo sapiens) (UniProt P10828). Briefly: qHTS assay for small molecule agonists of thyroid hormone receptor beta signaling (AID 588545; calls by dose curve). In short, it runs like this: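 Agonist-mode beta-lactamase reporter assay, HEK 293 cells, 2% charcoal/dextran FBS; cells plated 4 hrs, compound 18 hrs at 37 C, CCF4 2 hrs RT. Normalized to 10 nM T3 (100%) and DMSO (0%); Hill fit gives EC50, efficacy.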

Assay [10] in a line: qHTS assay for small molecule antagonists of retinoid X receptor alpha signaling (AID 588546; active = well fitted inhibition curve with a large enough effect in the signal ratio, with a control signal flat, not every such curve was filed as active; the % refers to the signal ratio;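 also: cells stimulated with 9-cis-retinoic acid as agonist; % is scaled to controls: 0 for no effect and ±100 for the full control effect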). The conditions noted are these: HEK293T RXRa-UAS-bla, beta-lactamase ratio, antagonist mode; measured here: W530 green channel, cytotoxicity proxy. In a few lines: (§2)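 Beta-lactamase reporter inhibition, read as CCF4 fluorescence ratio (ex 405, em 460/530 nm) after 2 h at RT. HEK293T UAS-bla cells, 2500/well, were stimulated with 9-cis-RA at 500 or 100 nM final alongside test compound for 18 h at 37 C.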

The target in assay [11] is Retinoic acid receptor RXR-alpha (Homo sapiens) (UniProt P19793). The assay is described as above. The conditions noted are these: HEK293T RXRa-UAS-bla, beta-lactamase ratio, antagonist mode. In a few lines: as §2
Assay [12] in a line: qHTS assay for small molecule activators of the nuclear factor-kappa B (NF-kB) signaling pathway (AID 651749; active = well fitted activation curve with a large enough effect in the signal ratio; the % refers to the signal ratio; also: series mostly up to about 77 µM; % of control where 0% means no effect). As to conditions: NF-kB-bla ME-180 cells, beta-lactamase FRET ratio, 16 h; activation: stronger effect = higher value. In a few lines:
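NF-kB-bla ME-180 cells carrying a beta-lactamase reporter under an NF-kB response element, 2,000 cells/well, exposed to compound for 16 hr at 37C; FRET-based beta-lactamase fluorescence read-out of pathway activation.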

A short description of assay [13]: qHTS assay for environmental chemicals that activate the Aryl hydrocarbon Receptor (AhR) signaling pathway (AID 651777). Also: % of control where 0% means no effect; nearly all actives have a fitted effect of over 15% in size. As to conditions: 1A2-DRE human hepatoma cells, luciferase, 24 h; activation: stronger effect = higher value. In a few lines:
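Luminescence read-out: One-Glo added for 30 min at RT after 24 hr compound treatment (37 C, 5% CO2) of human hepatoma cells expressing a DRE/CYP1A2 promoter–luciferase reporter; increased signal indicates AhR activation.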

Assay [14] concerns the target Peroxisome proliferator-activated receptor alpha (Homo sapiens) (UniProt Q07869). Put plainly: qHTS assay for small molecule agonists of the peroxisome proliferator-activated receptor alpha (PPARalpha) signaling pathway (AID 651778). Also: % of control where 0% means no effect. The conditions noted are these: PathHunter PPARalpha complementation, chemiluminescence, 6 h; max response: stronger effect = higher value. In a few lines: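 Enzyme-fragment complementation assay in which ligand-bound PPARalpha translocates and forms an active enzyme that generates chemiluminescence. Cells were plated overnight, exposed to compound for 6 hr at 37 C, and then given detection reagent for 60 min at room temperature.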

The nature of assay [15]: qHTS assay for small molecule agonists of the antioxidant response element (ARE) signaling pathway measured by Nrf2-dependant transcriptional activity (AID 720636; active = well fitted curve in the direction sought with a large enough effect in the repeat runs; an effect the other way counts as inactive or inconclusive;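 also: HepG2 cells with an ARE-driven luciferase reporter; % of control where 0% means no effect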). In short, it runs like this: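 HepG2 ARE-luc reporter line, 1% dialyzed FBS; 6 hr attachment at 37 C, compound pinned in, 16 hr at 37 C/5% CO2; ONE-Glo, 30 min RT, luminescence read.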
Assay [16] in a line: qHTS assay for small molecule agonists of the antioxidant response element (ARE) signaling pathway measured by Nrf2-dependant transcriptional activity - cell viability counter screen (AID 720653; active = well fitted curve in the direction sought with a large enough effect in the repeat runs; an effect the other way counts as inactive or inconclusive; also: % is scaled to controls: 0 for no effect and ±100 for the full control effect). The conditions noted are these: ARE-bla HepG2 viability, CellTiter-Glo ATP luminescence, 16 h; max response: stronger effect = lower value. In a few lines:
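ARE-bla HepG2 cells treated with compounds for 16 h at 37C; this counter screen measures viability as intracellular ATP by CellTiter-Glo luminescence after 30 min at room temperature.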

Assay [17] is described as follows: qHTS assay for cell viability of HEK293 cells (AID 743288). Also: % is scaled to controls: 0 for no effect and ±100 for the full control effect; nearly all actives have a fitted effect of over 50% in size. As to conditions: ATP luminescence (CellTiter-Glo), 18 h; max response: stronger effect = lower value. In a few lines: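 Total intracellular ATP, measured with a luciferase-coupled reagent, indicates the number of viable HEK293 cells. Exposure to test chemicals lasts 18 h at 37 C in 1,536-well format at 2,000 cells/well.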

Assay [18] can be described thus: qHTS assay for cell viability of the p53RE-bla HCT-116 cell line (AID 743292). Also: % is scaled to controls: 0 for no effect and ±100 for the full control effect; nearly all actives have a fitted effect of over 55% in size. In a few lines: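 Luminescent ATP quantitation (CellTiter-Glo) served as the viability read-out; reagent was added after 16 h compound exposure at 37 C and read after 30 min at room temperature. Cells: p53RE-bla HCT-116, 4,000 per well.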
Assay [19] deals with Nuclear receptor subfamily 1 group I member 2 (Rattus norvegicus) (UniProt Q9R1A7). Briefly: qHTS assay for small molecule activators of the rat pregnane X receptor (rPXR) signaling pathway (AID 651751; call rule not given here; also: 0% is about no effect). The conditions noted are these: rPXR reporter cells, luciferase (One-Glo), 24 h.
The nature of assay [20]: qHTS assay for small molecule activators of the human pregnane X receptor (PXR) signaling pathway (AID 720659; call rule not given here; also: 0% is about no effect).

Molecules are shown by their SMILES. Results filed as inconclusive are left out. Calls of active or inactive are those of the source. Unless noted, calls follow the shape of the dose curve; as a rule, active = well fitted curve in the direction sought with a large enough effect; inconclusive = small, poorly fitted or top-dose-only effect, or another doubt; inactive = no such curve, though single readings can be large; an effect the other way counts as inactive or inconclusive.

Sequence of Peroxisome proliferator-activated receptor alpha (Homo sapiens) (Q07869 whole entry, looked up, the tested form may be a part): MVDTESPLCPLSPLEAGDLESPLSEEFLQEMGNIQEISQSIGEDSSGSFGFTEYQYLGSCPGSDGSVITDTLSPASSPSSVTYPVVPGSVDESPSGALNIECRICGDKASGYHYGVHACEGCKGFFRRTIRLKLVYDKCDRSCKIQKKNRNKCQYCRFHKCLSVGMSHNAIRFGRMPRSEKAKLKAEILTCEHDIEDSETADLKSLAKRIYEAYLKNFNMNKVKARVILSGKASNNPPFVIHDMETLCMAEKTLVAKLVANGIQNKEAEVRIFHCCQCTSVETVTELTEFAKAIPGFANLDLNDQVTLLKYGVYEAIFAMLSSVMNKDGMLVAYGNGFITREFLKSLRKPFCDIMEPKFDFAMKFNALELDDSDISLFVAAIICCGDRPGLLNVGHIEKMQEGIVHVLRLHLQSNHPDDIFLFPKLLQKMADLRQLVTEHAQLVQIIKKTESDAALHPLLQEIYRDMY
Sequence of Peroxisome proliferator-activated receptor delta (Homo sapiens) (Q03181 whole entry, looked up): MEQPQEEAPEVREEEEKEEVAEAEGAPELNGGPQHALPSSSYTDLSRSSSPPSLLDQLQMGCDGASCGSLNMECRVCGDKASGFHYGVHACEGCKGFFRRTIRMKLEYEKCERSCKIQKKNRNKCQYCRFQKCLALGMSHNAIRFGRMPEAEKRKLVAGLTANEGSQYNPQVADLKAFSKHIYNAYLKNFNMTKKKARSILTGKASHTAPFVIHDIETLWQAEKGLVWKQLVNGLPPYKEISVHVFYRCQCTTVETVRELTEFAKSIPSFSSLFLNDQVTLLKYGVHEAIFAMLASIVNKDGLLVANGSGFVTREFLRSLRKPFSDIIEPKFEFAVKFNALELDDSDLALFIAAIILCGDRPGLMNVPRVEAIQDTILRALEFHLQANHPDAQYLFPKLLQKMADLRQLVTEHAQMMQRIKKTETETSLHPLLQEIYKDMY
Sequence of Glucocorticoid receptor (Homo sapiens) (P04150 whole entry, looked up): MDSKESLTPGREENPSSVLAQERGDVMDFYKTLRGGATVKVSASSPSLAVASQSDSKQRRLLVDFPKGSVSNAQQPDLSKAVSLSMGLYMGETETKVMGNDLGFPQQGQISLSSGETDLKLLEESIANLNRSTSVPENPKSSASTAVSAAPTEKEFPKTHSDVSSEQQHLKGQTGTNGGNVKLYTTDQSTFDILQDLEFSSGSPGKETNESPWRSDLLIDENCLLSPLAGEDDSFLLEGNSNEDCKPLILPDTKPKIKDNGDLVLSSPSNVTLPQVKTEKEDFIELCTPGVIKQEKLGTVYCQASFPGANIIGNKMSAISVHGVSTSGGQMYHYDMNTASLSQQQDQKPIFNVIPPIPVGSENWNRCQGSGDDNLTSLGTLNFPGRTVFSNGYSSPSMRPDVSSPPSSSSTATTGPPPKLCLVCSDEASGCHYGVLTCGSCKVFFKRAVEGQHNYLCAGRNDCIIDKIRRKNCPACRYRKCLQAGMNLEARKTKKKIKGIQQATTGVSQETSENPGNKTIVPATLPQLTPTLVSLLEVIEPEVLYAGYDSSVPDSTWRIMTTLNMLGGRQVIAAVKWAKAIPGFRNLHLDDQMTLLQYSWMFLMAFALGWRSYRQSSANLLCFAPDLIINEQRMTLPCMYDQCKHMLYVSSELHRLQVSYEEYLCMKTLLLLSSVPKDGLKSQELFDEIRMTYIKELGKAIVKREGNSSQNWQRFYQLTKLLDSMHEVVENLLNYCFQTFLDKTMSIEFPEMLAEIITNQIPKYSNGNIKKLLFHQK
Sequence of Nuclear receptor subfamily 1 group I member 2 (Rattus norvegicus) (Q9R1A7 whole entry, looked up): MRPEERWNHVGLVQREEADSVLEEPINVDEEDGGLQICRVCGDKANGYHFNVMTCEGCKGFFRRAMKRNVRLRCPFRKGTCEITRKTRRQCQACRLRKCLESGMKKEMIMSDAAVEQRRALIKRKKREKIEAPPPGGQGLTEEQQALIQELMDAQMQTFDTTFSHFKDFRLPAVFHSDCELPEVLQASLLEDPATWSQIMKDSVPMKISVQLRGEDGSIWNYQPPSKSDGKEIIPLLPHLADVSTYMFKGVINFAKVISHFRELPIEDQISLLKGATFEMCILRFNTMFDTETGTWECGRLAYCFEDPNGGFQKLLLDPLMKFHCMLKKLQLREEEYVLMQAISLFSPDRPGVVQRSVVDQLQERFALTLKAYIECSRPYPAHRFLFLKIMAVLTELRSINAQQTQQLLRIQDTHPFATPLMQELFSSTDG
Sequence of Retinoic acid receptor RXR-alpha (Homo sapiens) (P19793 whole entry, looked up): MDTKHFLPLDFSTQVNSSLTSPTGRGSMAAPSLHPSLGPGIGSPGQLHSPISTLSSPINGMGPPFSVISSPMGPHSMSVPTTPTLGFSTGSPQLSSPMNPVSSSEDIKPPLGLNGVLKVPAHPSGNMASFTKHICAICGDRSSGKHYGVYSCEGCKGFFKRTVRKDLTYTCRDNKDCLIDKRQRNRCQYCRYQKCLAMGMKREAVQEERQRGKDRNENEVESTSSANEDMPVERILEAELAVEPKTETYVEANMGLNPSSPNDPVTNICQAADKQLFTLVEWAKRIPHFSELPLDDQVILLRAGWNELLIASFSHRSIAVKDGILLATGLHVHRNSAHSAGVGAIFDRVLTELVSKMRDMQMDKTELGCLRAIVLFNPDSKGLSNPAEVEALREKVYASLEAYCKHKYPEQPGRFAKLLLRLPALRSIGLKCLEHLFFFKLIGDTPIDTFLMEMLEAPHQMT
Sequence of Thyroid hormone receptor beta (Homo sapiens) (P10828 whole entry, looked up): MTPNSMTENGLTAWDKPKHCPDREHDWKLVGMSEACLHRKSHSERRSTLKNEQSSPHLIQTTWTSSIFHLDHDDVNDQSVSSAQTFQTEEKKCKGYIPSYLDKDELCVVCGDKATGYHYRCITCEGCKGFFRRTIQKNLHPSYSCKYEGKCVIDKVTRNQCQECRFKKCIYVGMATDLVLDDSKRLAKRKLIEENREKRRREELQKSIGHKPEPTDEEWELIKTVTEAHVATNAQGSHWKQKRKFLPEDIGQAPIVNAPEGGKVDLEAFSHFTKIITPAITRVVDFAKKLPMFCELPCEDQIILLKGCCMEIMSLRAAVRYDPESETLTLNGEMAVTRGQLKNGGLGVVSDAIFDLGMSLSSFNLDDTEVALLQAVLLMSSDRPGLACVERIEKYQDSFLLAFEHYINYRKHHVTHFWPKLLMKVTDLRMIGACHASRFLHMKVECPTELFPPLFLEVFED
Sequence of Estrogen receptor (Homo sapiens) (P03372 whole entry, looked up): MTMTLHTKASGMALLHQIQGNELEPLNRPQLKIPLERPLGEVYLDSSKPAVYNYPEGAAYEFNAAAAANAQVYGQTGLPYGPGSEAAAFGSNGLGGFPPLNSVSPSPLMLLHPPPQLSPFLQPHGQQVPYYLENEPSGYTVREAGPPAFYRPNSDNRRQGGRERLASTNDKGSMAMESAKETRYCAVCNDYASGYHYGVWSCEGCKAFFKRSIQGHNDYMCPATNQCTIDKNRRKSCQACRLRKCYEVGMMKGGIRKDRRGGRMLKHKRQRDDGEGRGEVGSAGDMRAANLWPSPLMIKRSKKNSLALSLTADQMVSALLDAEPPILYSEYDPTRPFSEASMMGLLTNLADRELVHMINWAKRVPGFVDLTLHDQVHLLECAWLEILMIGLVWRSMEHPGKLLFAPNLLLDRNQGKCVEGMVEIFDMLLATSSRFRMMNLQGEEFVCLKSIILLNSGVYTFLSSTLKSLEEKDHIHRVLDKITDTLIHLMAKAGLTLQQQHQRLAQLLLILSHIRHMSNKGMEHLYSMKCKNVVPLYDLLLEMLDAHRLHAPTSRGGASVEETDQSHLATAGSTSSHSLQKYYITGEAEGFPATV

As to `C=CCCCCCCCCC=O`, the Potency entry in assay [1], in assay [2], in assay [4], in assay [6], in [8] and in assay [9] was “inactive” throughout. The Potency entry in assay [15] and in [18] was “inactive” each time. Moreover, the activation is 4.91% (inactive) in [3], -0.972% (inactive) in assay [12] and 0.287% (inactive) in assay [13]. The max response in [5] is 14.1%; in assay [7] it was -12%; in assay [10], -4.83%; in [11] it was -16.9% (inactive); in assay [14] it was -1.39% (inactive); in assay [16], 3.17% (inactive). Further, the max response is -14% (inactive) in [17] and -2.8% (inactive) in [19]. Moreover, in assay [20], the molecule was called inactive.
Turning to `O=C(Cl)c1cc(Cl)cc(Cl)c1`, the Potency entry in [1], in assay [2], in assay [4], in assay [6], in assay [8] and in assay [9] was “inactive” each time. For the same molecule, the Potency entry in assay [15] and in assay [18] was “inactive” each time. Further, the activation is -2.63% (inactive) in assay [3], -1.64% (inactive) in [12] and 2.73% (inactive) in [13]. For the same molecule, the max response was 16% in [5]; -4.35% in assay [7]; 3.33% in assay [10]; -11.9% (inactive) in assay [11]; -3.03% (inactive) in assay [14]; -8.26% (inactive) in assay [16]. In addition, the max response was -4.86% (inactive) in [17] and 2.44% (inactive) in assay [19]. Moreover, the molecule was classed as inactive in [20].
Regarding `O=C(O)C(c1ccc(Cl)cc1)c1ccc(Cl)cc1`, the Potency result in [1], in assay [2], in assay [6], in [9], in assay [15] and in [18] was “inactive” each time. Further, the max response was -10.8% in assay [5]; -10.2% in [10]; 12.2% (inactive) in assay [11]; 3.51% (inactive) in assay [14]; -12.1% (inactive) in [16]; 0.137% (inactive) in assay [17]. In addition, the max response in [19] was -4.74% (inactive). The activation in [12] is 0.121% (inactive); in assay [13], -0.789% (inactive). Moreover, the outcome in [20] was inactive.
Turning to `NNS(=O)(=O)c1ccc(Oc2ccc(S(=O)(=O)NN)cc2)cc1`, the Potency entry in [1], in [6], in assay [8], in assay [9], in assay [15] and in [18] was “inactive” each time. The Potency in assay [2] is 0.447 µM (active). The max response is 18.7% in assay [5]; -6.27% in assay [7]; -11.5% in [10]; -7.05% (inactive) in [11]; -6% (inactive) in assay [14]; -13.9% (inactive) in assay [16]. For the same molecule, the max response in [17] was 0.11% (inactive); in [19], 8.65% (inactive). The activation in assay [12] was -1.01% (inactive); in assay [13], 0.263% (inactive). Moreover, the result in [20] was inactive.
Take `CC1(C)CC(N)CC(C)(CN)C1` (stereo unspecified): the Potency entry in assay [1], in assay [2], in assay [4], in assay [6], in assay [8] and in assay [9] was “inactive” throughout. Moreover, the Potency result in [15] and in [18] was “inactive” each time. Also, the activation in assay [3] is 10.3% (inactive); in [12], -0.653% (inactive). The max response in assay [5] was -18%; in assay [7], -8.73%; in assay [10], -12.5%; in [11], 4.46% (inactive); in assay [16], -2.66% (inactive); in assay [17] it was -2.22% (inactive). For the same molecule, the max response in assay [19] is -2.15% (inactive). Also, in [20], the result was inactive.
Consider `c1ccc(-c2ccc(-c3ccccc3)cc2)cc1`, for which the Potency entry in assay [1], in [2], in assay [4], in assay [6], in assay [9] and in assay [18] was “inactive” in each case. Moreover, the activation was -0.857% (inactive) in [3] and 0.439% (inactive) in [12]. Further, the max response is -0.983% in assay [5]; -5.51% in assay [10]; -0.186% (inactive) in [14]; -5.82% (inactive) in assay [16]; -2.69% (inactive) in assay [17]. Further, the result in assay [20] was inactive.
